Laboratory results from ChEMBL document CHEMBL3988442, “University of Dundee, Small-Polar-MMV Screening Library” (2021).
In all, about 48,000 compounds went through this assay and about 13,000 (27%) showed an effect of 50% or more. This is one part of the list.

system: Wolbachia pipientis; test: Anti-Wolbachia Cell-Based Screen; assay type: functional; parameters: scale not given: in the data most compounds retested in dose-response had high values; settings: 5 µM

Structure (SMILES) | Percent Effect
O=C(O)c1ccccc1-c1ccc(CN2CCOCC2)cn1 | 106.2%
O=C(CNC(=O)C1CCCC1)NCc1cnn(-c2ccc(F)cc2F)c1 | -3.155%
CC(C)c1nc(C2CCCN2Cc2ccccc2C#N)no1 (configuration not stated) | 6.567%
CS(=O)(=O)NC1CCN(CCc2ccccc2)CC1 | -1.788%
Cc1cc(CC(=O)NC2CCCN(c3ccccc3Cl)C2=O)n[nH]1 (configuration not stated) | 103.5%
COc1ccnc(N2CCN(C(=O)c3cnn(C)c3C3CC3)CC2)n1 | 4.417%
Cc1nc2c(c(=O)n1C)CCN(C(=O)CCc1ccccc1O)CC2 | -32.69%
O=C(NCCCN1CCOCC1)c1ccnc(OCc2ccccc2)c1 | 13.78%
O=C(COc1coc(CN2CCCCC2)cc1=O)Nc1ccccc1Cl | 12.81%
COc1ccccc1N1CCC(CNS(=O)(=O)c2c(C)nn(C)c2C)C1 (configuration not stated) | -2.863%
N#Cc1cccc(CNCCC(=O)N2CCc3sccc3C2)c1 | -10.34%
CC(C)c1cnc(CN2CCCC(c3ccn[nH]3)C2)o1 (configuration not stated) | -28.34%
COCCN(Cc1ccoc1)C(=O)c1ccccc1Cl | -4.504%
COCc1nc(CNC2CCSC2)no1 (configuration not stated) | -14.23%
CCc1nccn1CCC(=O)N1CCN(c2ccccc2C)CC1C (configuration not stated) | 0.5766%
CC(=O)NC1CCN(c2nc(N(C)C)nc3c2CCN(C(C)=O)C3)CC1 | 3.638%
CCCN(C(=O)CN1CCN(CCO)CC1)C1=CCCCC1 | 10.87%
O=C(NC1CCCc2nc(N3CCOCC3)ncc21)C1CCCC1 (configuration not stated) | 122.7%
CN(C)c1nc2c(c(N(C)C)n1)CCN(C(=O)CN1CCC(O)CC1)C2 | -41.67%
O=C(NC1CCS(=O)(=O)c2ccccc21)c1sccc1C1CC1 (configuration not stated) | -7.789%
CCn1c(N)nc2cc(C(=O)NCc3ccccc3Cl)cnc21 | -4.176%
CC1(C(=O)N2CCSCC2)CNCCO1 (configuration not stated) | 81.85%
CC(C)c1nc(CN(C)C2CCN(Cc3nnc(C4CC4)o3)C2)no1 (configuration not stated) | 123.9%

Structure (SMILES) | Percent Effect
CNc1cc2c(nn1)CCN(C(=O)c1cccc3c1OCO3)C2 | -1.864%
O=C(c1cccnc1N1CCOCC1)N1CCCC(n2ccnc2)C1 (configuration not stated) | -11.91%
O=C(c1n[nH]c2c1CCN(Cc1nccs1)C2)N1CCOCC1 | 14.04%
CC(c1ccon1)N(C)C(=O)C1CCN(C2CCCCC2)CC1 (configuration not stated) | -1.584%
Cc1nnc(N2CCCC2)c(C(N)=O)c1C | -23.35%
CC(NC(=O)CCc1nc(-c2nnc[nH]2)no1)c1ccc(F)cc1F (configuration not stated) | 1.12%
Nc1cc(C(=O)N2CCC(Oc3cccc(C(F)(F)F)c3)CC2)ccn1 | 0.5907%
CCc1nc(C)c(CN2CCOC(Cc3ccccc3Cl)C2)[nH]1 (configuration not stated) | 16.37%
COCc1nc(N2CCC(CCO)CC2)c2cnn(C)c2n1 | -4.999%
O=C(NC1CC1)C1CCCN(c2cc(-n3cncn3)ncn2)C1 (configuration not stated) | -0.5146%
c1nc2n(n1)CC(NCc1nc(-c3ccsc3)no1)CC2 (configuration not stated) | -6.7%
COc1ccc(NC(=O)c2ccc[nH]2)c(N2CCN(C(C)=O)CC2)n1 | 6.635%
CCn1cnnc1CNC(=O)N1CCN(c2ccccc2Cl)CC1 | 101.2%
CCc1noc(C)c1C(=O)NCc1ccccn1 | -15.45%
O=C(NCc1ccco1)[C@H]1C[C@H]2OCC[C@H]2N(S(=O)(=O)C2CC2)C1 | -11.11%
COc1ccc(C(=O)NS(=O)(=O)c2ccc(CNC(C)=O)s2)cc1 | -0.9731%
CN(C)c1ccnc(C2CCCN2)n1.Cl (configuration not stated) | 126.4%
Cc1nc(CN2CCc3ncnc(-c4ccsc4)c3CC2)cs1.O=C(O)C(F)(F)F | -15.15%
CS(=O)(=O)NCCNC(=O)C1(c2ccc(F)cc2)CC1 | 10.89%
c1ccc(-c2noc(CNC3CCc4ncnn4C3)n2)nc1 (configuration not stated) | 0.9775%
O=C(NCCOc1ccccc1)c1ccc2c(c1)C(=O)NC2=O | -4.876%
Cn1c(Cn2ccnc2)nnc1C1CCCN(C2CCCCC2)C1 (configuration not stated) | -3.14%
N#Cc1ccc(NCc2cccc(COC3CCOCC3)c2)nc1 | -4.004%

Structure (SMILES) | Percent Effect
Cc1cc(-c2c(C)c(-c3cnn(C)c3)nc(N)c2C#N)oc1C | 17.25%
Cc1ccc(C(=O)NC2CCN(Cc3noc(CC(C)C)n3)CC2)s1 | 3.066%
CS(=O)(=O)N1CCC2(CC1)CC(CC(=O)N1CCCC1)c1ccccc12 (configuration not stated) | 5.675%
Cc1cc(C)c2c(c1)C(CC(=O)O)C(=O)N2 (configuration not stated) | 1.764%
COCC1c2nnn(CC3CC3)c2CCN1C(=O)c1cccc(F)c1 (configuration not stated) | -7.214%
O=C(Nc1cc(F)ccc1OCC1CCCO1)NC1CC1 (configuration not stated) | 110.8%
Cn1cc2c(n1)C(CNC1CCOCC1)OCC2.O=C(O)C(F)(F)F (configuration not stated) | -8.385%
CC(C)c1nc(C2CCCN2CCN2CCCCC2)no1 (configuration not stated) | 99.79%
Cc1nn(C)c(Cl)c1C1CCCN1C(=O)c1cc[nH]n1 (configuration not stated) | -2.963%
COc1c(C2CCCN2C(=O)c2cscn2)c(C)nn1C (configuration not stated) | 88.43%
O=C(Cc1ccc2c(c1)OCCO2)NC1CCN(CC(F)F)CC1 | 2.104%
O=C(C1CC1)N1CCc2[nH]cnc2C12CCN(C1CCOCC1)CC2 | -3.543%
Fc1ccccc1CC1CCN(Cc2nccs2)CC1 | 9.425%
CN(C)c1cc(CNC(=O)c2ccc(O)nc2)ccn1 | 121.2%
Cc1ccc(CN2CCc3nc(C(C)C)nc(O)c3CC2)s1 | 101.1%
CN(CCc1ccncc1)C(=O)C1CSCN1C(=O)C(C)(C)C (configuration not stated) | -12.64%
Cc1noc(C)c1CN(Cc1ccccc1)C(C)C | -1.884%
CCC1=N[C@@]2(CC[C@@H]3CN(C(=O)NCc4ccccc4)C[C@@H]32)C(=O)N1 | -15.34%
CCN(CC)C(=O)NCCc1ccn(-c2ccccc2)n1 | 134.9%
CC(C)(C)OC(=O)N1CCC(NCc2cnn(C(C)(C)C)c2)CC1 | -19.8%
CCc1n[nH]c(C2CN(Cc3ncc(CC)o3)CCO2)n1 (configuration not stated) | -12.36%
CNC(=O)N1CCC2(CC1)c1ncc(-c3cccc(F)c3)n1CCN2C.O=C(O)C(F)(F)F | 101.8%
O=C(O)C(F)(F)F.O=C(c1cnccn1)N1CCCC2(CCN(Cc3ccsc3)C2)C1 (configuration not stated) | 100.1%

Structure (SMILES) | Percent Effect
COc1c(C2CCCN2C(=O)c2ccco2)c(C)nn1C (configuration not stated) | -0.9591%
CCc1ccc(C2CCCN2C(=O)CNC(=O)CCC(C)C)o1 (configuration not stated) | 9.018%
Cc1noc(C2CCC3(CCN(C(=O)c4cnccn4)CC3)O2)n1 (configuration not stated) | 108.3%
Cc1nn(CCC#N)c(C)c1CCC(=O)N(C)Cc1ccsc1 | 21.07%
Cc1noc(C)c1CNC(=O)NCCOc1ccc(F)cc1F | -6.419%
Cc1ccccc1C(=O)NC1CCN(Cc2ncc(C(C)(C)C)o2)CC1 | 19.24%
O=C(Nc1cc(C2CCOCC2)[nH]n1)c1cscn1 | -9.479%
COCC1Cn2nnc(-c3cnn(C)c3)c2CN1Cc1cccs1.O=C(O)C(F)(F)F (configuration not stated) | 105.4%
CC(C)CCN(C)C(=O)c1cnc2c(cnn2CC(C)C)c1 | 1.745%
CN(C)C(=O)CN1C[C@@H]2CC[C@H](C1)N(C/C=C/c1ccc(F)cc1)C2 | 0.7109%
Cc1nc(O)cc([C@@H]2CN(C(=O)C3CC3)C[C@H]2c2ccccc2F)n1 | 114.1%
CC(=O)c1ccc(OCC(=O)c2cccn2C)cc1 | 104.8%
Cc1cccnc1CN1CCN(C[C@]2(O)CCCN3CCCC[C@@H]32)CC1 | 4.951%
COCc1nn(Cc2ccc(Br)s2)c(=O)o1 | 93.51%
O=C(CS(=O)(=O)c1ccc(Cl)cc1)NC1CCCc2ccccc21 (configuration not stated) | 1.396%
CC1CN(c2ncnc3cccc(F)c23)CCO1 (configuration not stated) | -3.165%
Cn1c(CN2CCOCC2)cc(=O)c(O)c1CN1CCCCC1 | 117.1%
Cc1ccc(CNC2CCc3nc(C(C)C)nn3C2)o1 (configuration not stated) | 110.7%
NS(=O)(=O)CCNC(=O)C1(c2ccccc2)CC1 | -12.67%
COC(=O)CCCNC(=O)COc1ccccc1C(F)(F)F | -5.238%
N#Cc1cccc(C(=O)N2CCc3ncc(Cn4cccn4)n3CC2)c1 | -16.45%
Cc1nn(-c2cc(Cl)cc(Cl)c2)c(C)c1CCC(=O)O | 123.3%
Cc1ccc2c(c1)c(CNC(=O)C1CCN(CC(N)=O)CC1)nn2C | 11.07%

Structure (SMILES) | Percent Effect
CN(C)S(=O)(=O)N1CC[C@H]2OCC[C@@]2(COc2cccnc2)C1.O=C(O)C(F)(F)F | 7.883%
O=C(Nc1cc(F)ccc1OCC1CCCO1)c1ccccn1 (configuration not stated) | -3.019%
CC(C)c1cc(C(=O)N2CCN(c3ccc(F)c(Cl)c3)CC2)n(C)n1 | -4.845%
CN1C(=O)CO[C@H](c2ccc(NC(=O)Cc3cccs3)cc2)[C@H]1CO | -17.64%
N#Cc1ccccc1CN1CCC2(CC1)CC(c1ccccc1)C(=O)N2 (configuration not stated) | 15.31%
CC1CCC2(CC1)Nc1ccccc1CO2 (configuration not stated) | 93.91%
CC(=O)N1CC=C(n2c(=O)[nH]c3ccccc32)CC1 | 120.7%
CCn1c(C2CCCN(Cc3cccc4cnccc34)C2)nn(C)c1=O (configuration not stated) | 3.036%
CCN(C)C(C(=O)Nc1ccc2c(c1)CCC(=O)N2)c1ccccc1 (configuration not stated) | 0.8734%
OCc1cn([C@@H]2c3ccccc3C3(CCNCC3)[C@H]2O)nn1 | -1.268%
Cc1cnn(CC2CCCCN2C(=O)c2cccc3c2OCO3)c1 (configuration not stated) | -2.775%
Cn1ccnc1C1CCN(S(=O)(=O)c2ccc3c(c2)OCCO3)CC1 | -44.72%
CN(C)C(=O)COCC1CN(C2CCC2)Cc2ncn(C)c21.O=C(O)C(F)(F)F.O=C(O)C(F)(F)F (configuration not stated) | 85.57%
O=C(NCCCC(=O)N1Cc2ccccc2C1)NCc1ccsc1 | 1.068%
CCNc1ncc(C(=O)NCCNc2ccncc2C)cn1 | 11.05%
CN1CCN(c2ncc3c(c2C(=O)O)CCN(C2CCOC2)C3)CC1.O=C(O)C(F)(F)F.O=C(O)C(F)(F)F (configuration not stated) | 2.308%
Cc1ccc(C(=O)N2CCN(S(C)(=O)=O)CC2)cc1N1CCNC1=O | 0.6513%
CCC1=N[C@@]2(CC[C@@H]3CN(Cc4ccc(F)cc4)C[C@@H]32)C(=O)N1C.O=C(O)C(F)(F)F | 103.7%
COCc1nccc(C2CCCN(Cc3cccc(C#N)c3)C2)n1 (configuration not stated) | -9.239%
CCc1ncc(C(=O)NC(C)(C)CC)s1 | -4.681%
